Unmarked numbers belong to inactive results. For part of these data: Measured potencies and affinities stand elsewhere. Active and inactive are the calls of the source. Unless noted, the rule behind the calls is not given here.

The nature of assay [1]: antimalarial activity against Dd2 strain (AID 2302;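 active = growth inhibition above 50% at the single 2 µM test dose, taken to imply half-maximal potency below 2 µM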;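 note: 0% = DMSO untreated growth and 100% = chloroquine plus artemisinin killed control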). Conditions: P. falciparum Dd2 in RBCs, LDH growth readout, 72 h; at 2 µM; hits give high values.
A short description of assay [2]: human hepatoma cell viability loss – ATP luminescence, cytotoxicity control for P. falciparum antimalarial project, primary screen (AID 2303;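 active = inhibition above 50%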;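 note: 0% = DMSO wells and 100% = digitonin-killed cells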). Particulars: HepG2 viability, 24-48 h, at 10 µM, hits give high values.
Assay [3] deals with L-lactate dehydrogenase (Plasmodium falciparum (isolate CDC / Honduras)) (UniProt Q27743). The experiment in a line: PfLDH activity inhibition – cell lysate, 3D7 strain, counter-screen for P. falciparum growth inhibition project (AID 2304).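 Note: 0% = vehicle and 100% = reference inhibitor.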 Particulars: P. falciparum 3D7 crude extract, LDH APAD/NBT absorbance; at 2 µM; hits give high values.
Assay [4] can be described thus: inhibition of 3D7 malaria parasite growth – strain 3D7 (AID 2306).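 Note: 0% = DMSO wells and 100% = chloroquine plus artemisinin control wells.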 Particulars: P. falciparum 3D7 erythrocytic growth, LDH absorbance, 72 h; at 2 µM; hits give high values.
Assay [5] addresses Calcium-dependent protein kinase 1 (Plasmodium falciparum (isolate 3D7)) (UniProt P62344). The experiment in a line: PfCDPK1 kinase inhibitors, biochemical, TCAMS library (AID 1159585; cut-off not given, nearly all actives have IC50 up to about 0.98 µM;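 note: inhibitors leave more ATP so luminescence rises with inhibition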). Particulars: recombinant PfCDPK1, Kinase-Glo ATP depletion luminescence. In general terms: Kinase-Glo measures the ATP left after a reaction by luminescence.
Assay [6] addresses Plasmodium falciparum protein kinase 6 (PK6, PF3D7_1337100) (UniProt Q8IDW1). The experiment in a line: PfPK6 kinase inhibitors, biochemical, TCAMS library (AID 1159586). Particulars: recombinant PfPK6, Kinase-Glo ATP depletion luminescence.
Assay [7] addresses Protein kinase 7 (PK7), Plasmodium falciparum 3D7 (PF3D7_0213400) (UniProt Q7YTF7). The experiment in a line: inhibition of Plasmodium PK7 catalytic activity – biochemical, TCAMS antimalarial set, Kinase-Glo luminescence (AID 1159587). Conditions: recombinant PfPK7, Kinase-Glo ATP depletion luminescence.
The target of assay [8] is Calcium-dependent protein kinase 4 (Plasmodium falciparum (isolate 3D7)) (UniProt Q8IBS5). The experiment in a line: PfCDPK4 kinase inhibitors, biochemical, TCAMS library (AID 1159588; cut-off not given, nearly all actives have IC50 up to about 0.91 µM). Conditions: recombinant PfCDPK4, Kinase-Glo ATP depletion luminescence.
Sequence of Calcium-dependent protein kinase 4 (Plasmodium falciparum (isolate 3D7)) (Q8IBS5 whole entry, looked up): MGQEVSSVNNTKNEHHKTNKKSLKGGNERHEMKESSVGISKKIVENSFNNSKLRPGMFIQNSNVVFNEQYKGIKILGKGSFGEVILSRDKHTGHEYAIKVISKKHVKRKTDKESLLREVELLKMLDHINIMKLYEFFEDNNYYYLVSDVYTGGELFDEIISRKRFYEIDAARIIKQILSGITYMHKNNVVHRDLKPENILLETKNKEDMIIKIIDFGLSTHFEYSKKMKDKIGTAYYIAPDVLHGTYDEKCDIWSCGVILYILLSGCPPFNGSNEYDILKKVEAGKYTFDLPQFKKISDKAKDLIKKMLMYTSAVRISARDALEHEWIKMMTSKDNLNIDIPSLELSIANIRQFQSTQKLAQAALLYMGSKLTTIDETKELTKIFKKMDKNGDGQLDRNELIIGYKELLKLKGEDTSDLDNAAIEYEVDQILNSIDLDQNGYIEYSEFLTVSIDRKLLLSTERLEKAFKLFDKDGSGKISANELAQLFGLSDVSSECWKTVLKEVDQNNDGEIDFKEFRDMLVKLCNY

Sequence of Protein kinase 7 (PK7), Plasmodium falciparum 3D7 (PF3D7_0213400) (Q7YTF7 1-343): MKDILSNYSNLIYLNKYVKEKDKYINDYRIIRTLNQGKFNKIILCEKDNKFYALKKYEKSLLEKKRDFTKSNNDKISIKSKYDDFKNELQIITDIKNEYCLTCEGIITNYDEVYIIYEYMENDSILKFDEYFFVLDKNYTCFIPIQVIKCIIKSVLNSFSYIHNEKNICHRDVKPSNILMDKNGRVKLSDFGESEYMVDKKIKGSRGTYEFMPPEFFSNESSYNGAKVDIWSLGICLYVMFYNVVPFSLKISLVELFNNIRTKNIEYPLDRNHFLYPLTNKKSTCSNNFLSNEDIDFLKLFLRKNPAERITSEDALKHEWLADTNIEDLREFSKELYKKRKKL
Sequence of L-lactate dehydrogenase (Plasmodium falciparum (isolate CDC / Honduras)) (Q27743 whole entry, looked up): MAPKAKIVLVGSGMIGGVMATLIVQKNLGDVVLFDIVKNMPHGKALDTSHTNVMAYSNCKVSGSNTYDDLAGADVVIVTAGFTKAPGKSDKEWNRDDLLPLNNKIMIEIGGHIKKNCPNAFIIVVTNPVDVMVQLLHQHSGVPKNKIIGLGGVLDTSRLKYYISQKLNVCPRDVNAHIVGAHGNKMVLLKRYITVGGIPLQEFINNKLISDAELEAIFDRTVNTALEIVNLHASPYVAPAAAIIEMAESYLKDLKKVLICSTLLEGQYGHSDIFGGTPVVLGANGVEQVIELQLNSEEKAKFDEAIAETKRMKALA
Sequence of Plasmodium falciparum protein kinase 6 (PK6, PF3D7_1337100) (Q8IDW1 1-305): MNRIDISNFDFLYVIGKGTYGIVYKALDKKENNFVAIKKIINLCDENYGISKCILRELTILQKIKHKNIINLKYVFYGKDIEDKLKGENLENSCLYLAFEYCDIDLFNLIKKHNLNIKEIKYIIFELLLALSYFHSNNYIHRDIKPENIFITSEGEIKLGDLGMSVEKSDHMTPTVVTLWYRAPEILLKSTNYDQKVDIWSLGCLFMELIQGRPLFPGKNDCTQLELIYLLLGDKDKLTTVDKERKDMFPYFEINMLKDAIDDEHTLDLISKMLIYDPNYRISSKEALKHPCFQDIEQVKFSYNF
Sequence of Calcium-dependent protein kinase 1 (Plasmodium falciparum (isolate 3D7)) (P62344 whole entry, looked up): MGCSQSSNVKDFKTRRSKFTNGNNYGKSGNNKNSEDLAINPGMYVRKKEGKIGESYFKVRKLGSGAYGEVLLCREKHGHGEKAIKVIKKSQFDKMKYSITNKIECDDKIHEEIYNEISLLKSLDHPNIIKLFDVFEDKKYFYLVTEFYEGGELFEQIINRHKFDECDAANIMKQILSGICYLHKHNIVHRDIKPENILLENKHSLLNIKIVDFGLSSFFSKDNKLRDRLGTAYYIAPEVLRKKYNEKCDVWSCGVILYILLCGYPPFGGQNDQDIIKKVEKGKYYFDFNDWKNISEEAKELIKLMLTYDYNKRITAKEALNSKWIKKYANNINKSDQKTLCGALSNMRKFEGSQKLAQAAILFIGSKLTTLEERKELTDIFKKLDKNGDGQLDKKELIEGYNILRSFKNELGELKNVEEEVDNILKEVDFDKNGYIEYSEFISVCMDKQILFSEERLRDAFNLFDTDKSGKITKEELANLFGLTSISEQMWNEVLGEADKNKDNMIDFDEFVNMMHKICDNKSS

For the molecule `CC(CN1CCN(C)CC1)C(=O)Nc1ccc(-c2cccc(-c3nc4ccc(F)cc4[nH]3)c2)cc1` (stereo not drawn), the growth inhibition in assay [1] was 99% (active); in assay [4], 100% (active). For the same molecule, the inhibition in assay [2] is 8%; in assay [3], 0%. In addition, the outcome in assay [5], in assay [6], in assay [7] and in assay [8] was inactive.

For the molecule `N#Cc1ccc(-c2ccc(C(=O)NCCCCN3CCC(c4cn(CCCO)c5ccccc45)CC3)cc2)cc1`, the growth inhibition is 56% (active) in assay [1] and 98% (active) in assay [4]. Moreover, the values for the inhibition in assay [2] and in assay [3] were 31% and -2%, respectively. Besides, the result in assay [5], in assay [6], in assay [7] and in assay [8] was inactive.

Turning to `Cc1ccc(O)cc1Nc1ccnc2cc(-c3csc(CN(C)CCN(C)C)n3)ccc12`, the growth inhibition in assay [1] was 80% (active); in assay [4], 101% (active). For the same molecule, the inhibition was 3% in assay [2] and 4% in assay [3]. Besides, the result in assay [5], in assay [6], in assay [7] and in assay [8] was inactive.

For the molecule `CN(CCCNCc1cccc2ccccc12)CCCNCc1cccc2ccccc12`, the growth inhibition in assay [1] is 94% (active); in assay [4], 100% (active). The results for the inhibition in assay [2] and in assay [3] were 93% (active) and -3%, respectively. Also, the result in assay [5], in assay [6], in assay [7] and in assay [8] was inactive.

Regarding `COc1ccc2ncc(F)c(CCN3CCC[C@H](CNCc4ccc5c(n4)NC(=O)CS5)C3)c2n1`, the growth inhibition in assay [1] was 34%; in assay [4] it was 96% (active). In addition, the inhibition is 16% in assay [2] and 3% in assay [3]. Besides, the outcome in assay [5], in assay [6], in assay [7] and in assay [8] was inactive.

For `O=C(Nc1ccc2c(c1)OCO2)c1cc(-c2cccnc2)cnc1NCc1ccc2c(c1)OCO2`, the results for the growth inhibition in assay [1] and in assay [4] were 1% and 87% (active), respectively. The inhibition in assay [2] and in assay [3] was 2% throughout. The outcome in assay [5], in assay [6], in assay [7] and in assay [8] was inactive.

Turning to `NC(N)=Nc1nc(-c2ccc(NC(=O)Nc3cccc(-c4csc(N=C(N)N)n4)c3)cc2)cs1`, the values for the growth inhibition in assay [1] and in assay [4] were 80% (active) and 94% (active), respectively. The inhibition was -9% in assay [2] and 3% in assay [3]. In addition, the result in assay [5], in assay [6], in assay [7] and in assay [8] was inactive.

As for `Cc1nc2c(Nc3nc(-c4ccncc4)cs3)ncnc2n1-c1ccccc1Cl`, the values for the growth inhibition in assay [1] and in assay [4] were 96% (active) and 97% (active), respectively. Besides, the inhibition in assay [2] was 14%; in assay [3] it was 0%. The result in assay [5], in assay [6], in assay [7] and in assay [8] was inactive.

As to `COc1cc(NC(=O)N2CCOC(CCN3CCC(c4ccccc4)CC3)(c3ccc(Cl)c(Cl)c3)C2)cc(OC)c1` (stereo not drawn), the growth inhibition in assay [1] was 73% (active); in assay [4] it was 93% (active). Further, the inhibition was 12% in assay [2] and 0% in assay [3]. For the same molecule, the result in assay [5], in assay [6], in assay [7] and in assay [8] was inactive.

For the molecule `COc1ccc(NC(=O)NC2CCN(CCCCCNC(=O)/C=C/c3ccc(Cl)c(Cl)c3)CC2)cc1`, the growth inhibition in assay [1] is 1%; in assay [4] it was 96% (active). The values for the inhibition in assay [2] and in assay [3] were 5% and 0%, respectively. For the same molecule, the outcome in assay [5], in assay [6], in assay [7] and in assay [8] was inactive.

On to `CC(C)COc1ccc(Cl)cc1Cc1ccc(-c2nc3cc(F)c(F)cc3[nH]2)o1`, for which the growth inhibition is 96% (active) in assay [1] and 95% (active) in assay [4]. Besides, the inhibition in assay [2] is 27%; in assay [3], 4%. Also, the result in assay [5], in assay [6], in assay [7] and in assay [8] was inactive.

Take `CN1CCN(c2cc3c(cc2Br)CCN3C(=O)Nc2ccc(-c3cnc4ccccc4c3)cc2)CC1`: the results for the growth inhibition in assay [1] and in assay [4] were 79% (active) and 99% (active), respectively. Besides, the inhibition is 100% (active) in assay [2] and 3% in assay [3]. For the same molecule, the outcome in assay [5], in assay [6], in assay [7] and in assay [8] was inactive.

Regarding `CCN(CC)CCOc1cc2c(cc1Br)-c1cc(Br)c(OCCN(CC)CC)cc1C2=NO`, the growth inhibition in assay [1] is 98% (active); in assay [4], 100% (active). The inhibition in assay [2] is 99% (active); in assay [3], -3%. Moreover, the outcome in assay [5], in assay [6], in assay [7] and in assay [8] was inactive.

`CN(C)C(=S)N=Nc1c(O)[nH]c2ccc(OC(F)(F)F)cc12`: the results for the growth inhibition in assay [1] and in assay [4] were 52% (active) and 93% (active), respectively. For the same molecule, the inhibition in assay [2] is 36%; in assay [3] it was 3%. Further, the result in assay [5], in assay [6], in assay [7] and in assay [8] was inactive.

In the case of `Cc1ccc2c(c1)c(C1CCN(C(=O)c3ccc([N+](=O)[O-])o3)CC1)cn2C`, the results for the growth inhibition in assay [1] and in assay [4] were 76% (active) and 97% (active), respectively. Also, the inhibition is -6% in assay [2] and -1% in assay [3]. In addition, the outcome in assay [5], in assay [6], in assay [7] and in assay [8] was inactive.

Regarding `O=C(NC1CCN(Cc2ccsc2)CC1)c1ccc(-c2cccc(C(F)(F)F)c2)s1`, the growth inhibition in assay [1] was 3%; in assay [4], 88% (active). The inhibition in assay [2] was 48%; in assay [3], -2%. For the same molecule, the outcome in assay [5], in assay [6], in assay [7] and in assay [8] was inactive.

For the molecule `NC(N)=Nc1nc(-c2cc(NC(=O)C(F)(F)F)cc([N+](=O)[O-])c2)cs1`, the growth inhibition in assay [1] was 51% (active); in assay [4], 98% (active). The inhibition is 7% in assay [2] and 5% in assay [3]. In addition, the result in assay [5], in assay [6], in assay [7] and in assay [8] was inactive.

Consider `NC(=NCCc1ccc(Cl)cc1)c1ccc(Cl)c(Cl)c1`, for which the growth inhibition in assay [1] was 42%; in assay [4], 100% (active). Besides, the results for the inhibition in assay [2] and in assay [3] were 43% and -1%, respectively. The result in assay [5], in assay [6], in assay [7] and in assay [8] was inactive.

As to `COc1ccc(NC(=O)CCNc2cc(C)nc(NCc3cccc(C)c3)n2)cc1`, the growth inhibition in assay [1] is 25%; in assay [4] it was 100% (active). Further, the inhibition is 14% in assay [2] and 1% in assay [3]. The outcome in assay [5], in assay [6], in assay [7] and in assay [8] was inactive.

Take `CC(Cc1ccc(OCCN2CCN(c3cccc(Cl)c3)CC2)cc1)NCC(O)c1cccc(C(F)(F)F)c1` (stereo not drawn): the growth inhibition in assay [1] was 98% (active); in assay [4], 99% (active). Besides, the values for the inhibition in assay [2] and in assay [3] were 100% (active) and -1%, respectively. The result in assay [5], in assay [6], in assay [7] and in assay [8] was inactive.

In the case of `Cc1cc(Nc2nc(NCc3cccnc3)nc3ccccc23)n[nH]1`, the growth inhibition was 33% in assay [1] and 101% (active) in assay [4]. Further, the inhibition was 11% in assay [2] and 1% in assay [3]. The outcome in assay [5], in assay [6], in assay [7] and in assay [8] was inactive.

The term inhibition denotes the relative decrease from the control value, in per cent.

These data come from PubChem BioAssay.
